Common to all, as to assay: NCI-60 one-dose screen, 48 h (100 = growth as untreated, 0 = no growth, -100 = all killed)
Holding throughout (conditions): 10 µM unless noted

The subject of assay [1] is NCI-H23 lung.
Assay [2] deals with NCI-H226 lung.
Assay [3] has as its system NCI-H322M lung.
The subject of assay [4] is HOP-62 NSCLC.
In assay [5] the test system is NCI-H460 lung.
Assay [6] concerns A549/ATCC NSCLC.
Assay [7] concerns 786-0 renal.
Assay [8] concerns COLO 205 colon.

This is part of a sample that, as a whole, favours compounds with a hit. Of some 83,000 tested, about 20% had one in any assay.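 Treatment: one concentration, 48 hours, 96-well format. Scoring: percent growth, with anything below 10 considered active.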 A number with no mark means an inactive call. Calls of active or inactive are those of the source.

On to `CC[N+](C)(C)N`, for which the growth in assay [1] is 114%; in assay [2], 89.9%; in assay [3], 93.2%; in assay [4] it was 111%; in assay [5], 108%; in assay [6], 105%. Besides, the growth in assay [7] was 100%; in assay [8] it was 112%.

In the case of `COC(=O)[C@H](Cc1cn(C)cn1)NC(=O)[C@H](CC(=O)OCc1ccccc1)NC(=O)Nc1cc(C(F)(F)F)cc(C(F)(F)F)c1`, the growth in assay [1] is -83.9% [100 µM] (active); in assay [2], -52.9% [100 µM] (active); in assay [3], -96.7% [100 µM] (active); in assay [4], -100% [100 µM] (active); in assay [5], -62.8% [100 µM] (active); in assay [6], -80.9% [100 µM] (active). The values for the growth in assay [7] and in assay [8] were -92% [100 µM] (active) and -93.7% [100 µM] (active), respectively.

`COC(=O)c1c[n+]([O-])ccc1OC`: the growth in assay [1] was 106%; in assay [2], 107%; in assay [3], 97.1%; in assay [4], 97.1%; in assay [5] it was 107%; in assay [6], 105%. Besides, the figures for the growth in assay [7] and in assay [8] were 100% and 109%, respectively.

As for `Cc1ccccc1-n1c(C)nc2cc(NC(=O)c3ccc(Cl)cc3)ccc2c1=O`, the growth is 64.3% in assay [1]; 88.8% in assay [2]; 94.2% in assay [3]; 97.4% in assay [4]; 72.4% in assay [5]; 72.2% in assay [6]. The growth in assay [7] was 67.6%; in assay [8], 119%.

As to `Nc1nc2cc(O)ccc2n2cc3c(F)cccc3c12`, the growth in assay [1] was 40.9%; in assay [2], 54.8%; in assay [3] it was 32.5%; in assay [4], 24.9%; in assay [5], 2.35% (active); in assay [6], 22.6%. In addition, the results for the growth in assay [7] and in assay [8] were 27.6% and 55.1%, respectively.

In the case of `CC(=O)NCCN`, the growth in assay [1] is 111%; in assay [2], 97.5%; in assay [3], 108%; in assay [4], 108%; in assay [5], 109%; in assay [6] it was 96.6%. The growth is 98.3% in assay [7] and 106% in assay [8].

Take `CC(Br)c1nc2ccccc2cc1C(N)=O` (centres undefined): the growth was 107% in assay [1]; 106% in assay [2]; 99.9% in assay [3]; 101% in assay [4]; 102% in assay [5]; 97% in assay [6]. Further, the growth in assay [7] was 103%; in assay [8] it was 110%.

Take `CCCCCCCCCCCCOC(=N)N(C)C`: the growth was 107% in assay [1]; 96.2% in assay [2]; 95% in assay [3]; 97% in assay [4]; 99.8% in assay [5]; 91.7% in assay [6]. Moreover, the growth was 96.8% in assay [7] and 100% in assay [8].

Consider `CCCCCCCCCCC1OC(C)CC(C)O1` (centres undefined), for which the growth in assay [1] is 100%; in assay [2] it was 102%; in assay [3] it was 102%; in assay [4] it was 99.8%; in assay [5], 106%; in assay [6] it was 98.7%. The growth in assay [7] was 93.4%; in assay [8] it was 105%.

With `CC(=O)O.[In]`, the growth was 103% in assay [1]; 101% in assay [2]; 97.6% in assay [3]; 106% in assay [4]; 111% in assay [5]; 99.6% in assay [6]. Further, the growth in assay [7] is 101%; in assay [8], 112%.

As to `Cc1cc2cn3c4ccc(O)cc4[nH]c(=O)c3c2cc1C`, the growth in assay [1] is 25.3%; in assay [2], 54.3%; in assay [3] it was -8.89% (active); in assay [4], 11.7%; in assay [5] it was -81.9% (active); in assay [6], 3.2% (active). Moreover, the figures for the growth in assay [7] and in assay [8] were 19.1% and -63.3% (active), respectively.

For `COc1cc(-c2nn(-c3ccc(NC(=O)Nc4ccc(Cl)c(Cl)c4)cc3)cc2-c2ccncc2)ccc1Cl`, the growth was 22.9% in assay [1]; 52.6% in assay [2]; 68.4% in assay [3]; 47.5% in assay [4]; 7.14% (active) in assay [5]; 25.8% in assay [6]. For the same molecule, the growth was 4.3% (active) in assay [7] and 20.1% in assay [8].

`COc1ccc(-c2nnc(SCC(=O)Nc3ccc(C(=O)/C=C/c4cc(OC)c(OC)c(OC)c4)cc3)n2-c2ccccc2)cc1OC`: the growth in assay [1] is -66.5% [100 µM] (active); in assay [2], -15% [100 µM] (active); in assay [3] it was 34.5% [100 µM]; in assay [4], -31.4% [100 µM] (active); in assay [5] it was 11% [100 µM]; in assay [6] it was -28.4% [100 µM] (active). Moreover, the growth is -54.9% [100 µM] (active) in assay [7] and 30.3% [100 µM] in assay [8].

For `CNc1ccc(Nc2ccc(S(=O)(=O)O)cc2)c2c1C(=O)c1ccccc1C2=O`, the growth was 106% in assay [1]; 96.6% in assay [2]; 112% in assay [3]; 125% in assay [4]; 108% in assay [5]; 92% in assay [6]. Also, the growth in assay [7] is 103%; in assay [8] it was 118%.

Regarding `COc1cc([C@@H]2c3cc4c(cc3[C@H](O)[C@H]3COC[C@@H]23)OCO4)cc(OC)c1OC`, the growth is 91.8% in assay [1]; 88.8% in assay [2]; 104% in assay [3]; 65.4% in assay [4]; 94.4% in assay [5]; 98.8% in assay [6]. The growth in assay [7] is 78.5%; in assay [8], 96.7%.

On to `O=C(Nc1ccc(-n2cc(-c3ccncc3)c(-c3ccc(Cl)c(O)c3)n2)cc1)c1cc(Cl)cc(Cl)c1`, for which the growth in assay [1] is 60.3%; in assay [2], 111%; in assay [3], 60.4%; in assay [4], 22.2%; in assay [5], 14.1%; in assay [6], 41.4%. The growth in assay [7] was -39% (active); in assay [8], 72.9%.

For the molecule `COc1cccc(NC(=O)NCCNc2nccc(-c3c(-c4ccc(F)cc4)nc4sccn34)n2)c1`, the growth in assay [1] is 89.9%; in assay [2] it was 85.9%; in assay [3] it was 115%; in assay [4], 99.4%; in assay [5], 58.8%; in assay [6], 54.4%. Moreover, the growth in assay [7] is 63%; in assay [8], 69.3%.

On to `CCCCCCCCCCCCCCCCNC(=S)N/N=C/c1ccc(OC)cc1`, for which the growth is 103% in assay [1]; 98.6% in assay [2]; 108% in assay [3]; 117% in assay [4]; 104% in assay [5]; 96.1% in assay [6]. Moreover, the values for the growth in assay [7] and in assay [8] were 95.3% and 115%, respectively.

Regarding `CC#Cc1nc(Nc2cc(C)[nH]n2)c2ccccc2n1`, the growth in assay [1] was 2.12% [100 µM] (active); in assay [2] it was -27.7% [100 µM] (active); in assay [3] it was 9.12% [100 µM] (active); in assay [4], -23.1% [100 µM] (active); in assay [5], 3.75% [100 µM] (active); in assay [6], 1.41% [100 µM] (active). For the same molecule, the growth in assay [7] was 7.19% [100 µM] (active); in assay [8] it was -100% [100 µM] (active).

With `N#Cc1c2ncccc2c2nnc3cc(Cl)c(Cl)cc3n12`, the growth is 88.6% in assay [1]; 104% in assay [2]; 100% in assay [3]; 82.7% in assay [4]; 100% in assay [5]; 107% in assay [6]. In addition, the results for the growth in assay [7] and in assay [8] were 108% and 113%, respectively.

Take `O=C(Nc1ccc(-n2cc(-c3ccncc3)c(-c3ccc(Cl)c(O)c3)n2)cc1)c1ccc(Cl)c(Cl)c1`: the growth in assay [1] was 45.7%; in assay [2] it was 107%; in assay [3], 97.1%; in assay [4], 6.9% (active); in assay [5] it was 8.3% (active); in assay [6] it was 43.6%. Also, the growth in assay [7] is -63.5% (active); in assay [8] it was 51.9%.

As to `O=C(/C(Br)=C/c1ccccc1)c1ccccc1`, the growth is 93.3% in assay [1]; 110% in assay [2]; 107% in assay [3]; 80.3% in assay [4]; 84.9% in assay [5]; 78.6% in assay [6]. Moreover, the growth in assay [7] was -90.5% (active); in assay [8] it was -70.8% (active).

In the case of `COc1ccc(/C=N/c2cc(C(C)(C)C)nn2-c2ccccc2)cc1`, the growth in assay [1] is 106%; in assay [2], 89%; in assay [3], 110%; in assay [4] it was 111%; in assay [5] it was 97.1%; in assay [6] it was 101%. For the same molecule, the growth in assay [7] is 93.7%; in assay [8], 105%.

Take `O=C(c1ccccc1)c1ccccc1-c1ccccc1`: the growth in assay [1] was 46.2%; in assay [2], 71.8%; in assay [3], 65.6%; in assay [4] it was 32.5%; in assay [5], 15.1%; in assay [6], 38.3%. Besides, the growth in assay [7] was 37.8%; in assay [8] it was 22.6%.

For the molecule `Cc1c(C(N)=O)sc2c1c(=O)n(Cc1ccccc1)c1nnc(S(C)(=O)=O)n21`, the growth in assay [1] is 97.1%; in assay [2], 96.2%; in assay [3], 107%; in assay [4], 78.8%; in assay [5], 91.3%; in assay [6], 102%. The growth in assay [7] was 108%; in assay [8], 93.8%.

As to `CC(O)CN(CC(C)O)N(CC(C)O)CC(C)O` (centres undefined), the growth in assay [1] was 108%; in assay [2] it was 97.5%; in assay [3], 107%; in assay [4] it was 101%; in assay [5], 106%; in assay [6], 95.5%. In addition, the growth in assay [7] was 99.5%; in assay [8] it was 109%.

In the case of `C=CCNCCC#N`, the growth in assay [1] was 113%; in assay [2], 92.9%; in assay [3] it was 115%; in assay [4] it was 105%; in assay [5], 111%; in assay [6], 99.2%. The growth is 102% in assay [7] and 116% in assay [8].

For `CCCCS(=O)(=O)c1cc(Nc2ccc(O)c3c2C(=O)c2ccccc2C3=O)ccc1C`, the growth in assay [1] was 45.7%; in assay [2] it was 87.8%; in assay [3], 27.6%; in assay [4], 72.5%; in assay [5], 14.9%; in assay [6] it was 28.3%. Moreover, the growth in assay [7] is 87.1%; in assay [8], 70.7%.

(Values after PubChem BioAssay (NCI).)
